From PubChem BioAssay (NCI)
The panel holds about 83,000 compounds, 20% with a hit somewhere; the sample as a whole holds those more often.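 Plates (96-well) were seeded with cells, treated with compound at one concentration, and incubated for 48 hours before percent growth was determined.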 Unmarked numbers belong to inactive results. Activity calls are given as the source filed them. The calls were made as follows: active = growth percent below 10; inactive = the rest.

How the values were obtained:
Experiment in all cases: NCI-60 one-dose screen, 48 h (100 = growth as untreated, 0 = no growth, -100 = all killed)
Conditions in all cases: 10 µM unless noted
SK-MEL-2 melanoma = system: SK-MEL-2 melanoma
EKVX NSCLC = system: EKVX NSCLC
SN12C renal = system: SN12C renal
UO-31 renal = system: UO-31 renal
TK-10 renal = system: TK-10 renal
ACHN renal = system: ACHN renal
CAKI-1 renal = system: CAKI-1 renal
A498 renal = system: A498 renal
CCRF-CEM leukemia = system: CCRF-CEM leukemia
MOLT-4 leukemia = system: MOLT-4 leukemia

SMILES	growth (SK-MEL-2 melanoma)	growth (EKVX NSCLC)	growth (SN12C renal)	growth (UO-31 renal)	growth (TK-10 renal)	growth (ACHN renal)	growth (CAKI-1 renal)	growth (A498 renal)	growth (CCRF-CEM leukemia)	growth (MOLT-4 leukemia)
CCOC(=O)c1c2c(n3ccc(NC(=O)CCN(CC)CC)cc13)C(=O)c1ncccc1C2=O	29.3%	71.3%	27.6%	28.8%	36.5%	16.1%	23%	46.9%	52.9%	–
CC(=O)/C(=C/c1cccc(Cl)c1)C(=O)c1ccccc1	94.9%	98.6%	100%	72.1%	96.6%	88.6%	95.3%	119%	40.2%	–
CC[n+]1ccc2c(c1)C(=O)c1nccc3c1c-2nc1ccccc13	-34% (active)	11.2%	-75% (active)	15.1%	18.7%	6.37% (active)	24.7%	-9.88% (active)	0.574% (active)	-30% (active)
CCOC(=O)C(=Cc1ccccc1F)C(=O)OCC	98.4%	97.6%	86.9%	87.7%	123%	92.7%	96.5%	131%	95.8%	–
CC[C@]12C=CCN3CC[C@@]4(c5ccc(OC)cc5N(C)[C@H]4[C@@](O)(C(=O)OC)[C@@H]1OC(=O)CCC(=O)N[C@@H](Cc1c[nH]c4ccccc14)C(=O)OC)[C@@H]32	54.4%	93.3%	71.5%	83%	87.4%	93%	108%	83.4%	28.9%	–
COc1cc(OC)c(/C=C/C(=O)c2c(OC)cc(OC)cc2OC)c(OC)c1	6.13% (active)	38.2%	22.6%	30.3%	46.8%	35.9%	7.16% (active)	7.18% (active)	6.27% (active)	–
COc1ccc(/C=C/C(=O)c2ccc(NC(=O)c3cc4cc5ccccc5nc4s3)cc2)cc1OC	103%	94.6%	98.1%	88.5%	126%	102%	98%	83.1%	104%	–
CCCCCCCCCCCCCCCCCCNC(=O)[C@H]1CSC(c2ccc(OC)c(F)c2)N1 (some centres undefined)	-54.1% (active)	17.5%	-80.7% (active)	66.6%	59.5%	87.8%	52.9%	64.9%	-14.4% (active)	10% (active)
CCN(CC)Cc1cc(Nc2c3ccccc3nc3cc(Cl)ccc23)ccc1O	-74.2% (active)	-55.1% (active)	-36.9% (active)	-72.9% (active)	-65.6% (active)	-97.3% (active)	-75% (active)	-61.4% (active)	-11.9% (active)	–
CCOC(=O)Cc1cnn(C)c1NC(=O)c1ccc(Cl)cc1NC(C)=O	84.6%	76.3%	94.8%	91.6%	78.8%	111%	64.8%	105%	97.8%	102%
CCN1CCN(Cc2ccc(NC(=O)Nc3nc4ccc(Oc5ccnc(C(=O)NC)c5)cc4s3)cc2C(F)(F)F)CC1	-22.8% (active)	14.2%	-75.4% (active)	-80.5% (active)	-35.9% (active)	-84.5% (active)	-44.2% (active)	-33.4% (active)	0.0502% (active)	–
CC(=O)C1=C(O)C=C2Oc3c(C(=O)/C=C/c4cc(Cl)cc(Cl)c4)c(O)c(C)c(O)c3[C@]2(C)C1=O	-62.8% (active)	-15.6% (active)	-31.8% (active)	-15.1% (active)	-17.4% (active)	-12.4% (active)	2.74% (active)	-57.7% (active)	-22% (active)	-25.3% (active)
COc1ccc(-c2cc(-c3cccnc3)nc3sc4c(=O)n(-c5ccc(C)cc5)nnc4c23)cc1OC	107%	103%	94.6%	81.1%	115%	93.7%	83.1%	88.8%	104%	–
O=C(Nc1ccc(CN2CCOCC2)cc1)c1[nH]ncc1Nc1ncnc2sccc12	2.93% (active)	13.4%	10.4%	8.4% (active)	8.06% (active)	2.49% (active)	13.2%	-36.8% (active)	5.37% (active)	-2.6% (active)
O=C(CO[N+](=O)[O-])Nc1ccc(C(=O)/C=C/c2ccc(Cl)cc2)cc1	81.7%	67.9%	46.8%	32%	45.7%	62.3%	74.9%	103%	20.1%	–
COc1ccc(-c2cn3c(-c4ccc(OC)cc4)cnc3c(Oc3ccc4c(C)cc(=O)oc4c3)n2)cc1	49.4%	50.2%	24.5%	75%	35.7%	58.1%	71.7%	52.4%	93.2%	–
CC/C=C\C[C@H](O)C/C=C1/C(=O)C=C[C@@H]1C/C=C\CCCC(N)=O	13.9%	23.6%	-4.37% (active)	-70.8% (active)	-13% (active)	-82.2% (active)	11.3%	54.6%	-4.33% (active)	–
CC[C@H](CO)Nc1nc(NCc2ccccc2)n2ncc(C(C)C)c2n1	11.1%	0.263% (active)	17.1%	10%	15.6%	4.26% (active)	9.58% (active)	-21% (active)	-0.868% (active)	–
CC1=NNC(=O)C1C (centres undefined)	99.8%	102%	96.1%	88.2%	377%	103%	81.5%	88.6%	97.1%	145%
CCOC(=O)c1c2ncccc2n2c(=O)n(-c3ccc(Cl)cc3)nnc12	108%	68.7%	103%	61%	154%	77.9%	73.9%	106%	72%	–
CC/C=C\C[C@H](O)C/C=C1/C(=O)C=C[C@@H]1C/C=C\CCCC(=O)OC(C)C	-21.3% (active)	15.9%	-16.3% (active)	-72.6% (active)	-3.87% (active)	-79.1% (active)	9.27% (active)	77.7%	-28.8% (active)	–
COCCOc1ccc(-c2nc3ccc(-c4nc5ccc(N6CCN(C)CC6)cc5[nH]4)cc3[nH]2)cc1	-76.2% (active)	67.9%	18.8%	79.2%	66.4%	80.8%	68.6%	-37.8% (active)	-2.49% (active)	–
COc1cc(NC(N)=NCC(C)(C)COc2ccc(C(F)(F)F)cc2)cnc1C#N	77.3%	70.5%	66.8%	29.8%	62.5%	62.9%	62.8%	45.9%	56%	15.6%
O=[N+]([O-])c1cccc(-c2nc3sccn3c2-c2ccnc(NCCCNS(=O)(=O)c3cccc(F)c3)n2)c1	-29.2% (active)	19.1%	18.7%	-11.6% (active)	52.9%	6.36% (active)	10%	33.7%	3.04% (active)	–
C=C(CN1CCN(c2cccc(C(F)(F)F)n2)CC1)c1ccc(C(=O)Nc2ccccc2N)cc1	-9.9% (active)	47.2%	15.5%	12%	41.6%	34%	14.3%	35.6%	-32.1% (active)	-14.5% (active)
CCOC(=O)c1cnc2cc(Cl)c(F)cc2c1Nc1cccc(NS(C)(=O)=O)c1	113%	90.8%	100%	73.3%	124%	93.5%	86.2%	78.9%	103%	–
Cc1ccc(Nc2nc(N)nc(Nc3ccc4ccccc4c3)n2)cc1	50.6%	72.1%	40.3%	46.4%	69%	46.6%	30.3%	17.6%	27.8%	–
O=C(/C=C/c1cccc(Br)c1)c1ccccc1	93.3%	88%	96.6%	71.1%	69.7%	95.7%	90.6%	87.5%	86.2%	–
CCCCCCCCCc1cc(CN2CCCCC2)c(O)c(CN2CCCCC2)c1	86.7%	37.5%	71.9%	44.1%	81.1%	63.5%	57.7%	75%	61.7%	–
